These results are taken from the supplement of paper PMC11732987, “Enantioselective OTUD7B fragment discovery through chemoproteomics screening and high-throughput optimisation” (Communications Chemistry, 2025).

Each structure is given as a SMILES string.

EIF3H, sequence (O15372 whole entry, the tested form may be a part): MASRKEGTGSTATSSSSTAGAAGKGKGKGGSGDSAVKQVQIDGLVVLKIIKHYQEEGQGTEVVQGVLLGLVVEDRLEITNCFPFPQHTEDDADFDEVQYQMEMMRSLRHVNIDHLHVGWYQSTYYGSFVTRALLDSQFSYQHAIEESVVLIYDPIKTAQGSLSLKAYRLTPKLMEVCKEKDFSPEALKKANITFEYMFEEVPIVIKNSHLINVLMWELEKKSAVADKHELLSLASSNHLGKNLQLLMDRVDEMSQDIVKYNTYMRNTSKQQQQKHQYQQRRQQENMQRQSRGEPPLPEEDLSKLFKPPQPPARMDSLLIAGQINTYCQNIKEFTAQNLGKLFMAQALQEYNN

One experiment deals with EIF3H (UniProt O15372). Kind of experiment: log2 ratio of Biotin-Ahx-Ub-VS probe labelling (fragment/DMSO); higher = less target engagement (more negative = stronger competition), active = hit call of the paper (q ≤ 0.05, log2 ratio ≤ -1). To be noted: compound concentration: 200 uM; treatment time: 3 h. The method, boiled down:
(§1)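 HEK293T lysate in Tris/CHAPS/IGEPAL buffer with protease inhibitors (495 µg per sample) was given fragment at 200 µM or vehicle for 3 h, in triplicate. It then received Biotin-Ahx-Ub-VS at 0.5 µM final for 1 h. Labelled DUBs were NeutrAvidin-enriched, digested with LysC and trypsin, and run by diaPASEF LC-MS/MS. Values are average log2 fragment/vehicle ratios by unpaired t-test on global-median-normalised Spectronaut quantities of proteins with ≥2 unique peptides.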
As for `CC(NC(=O)CCl)c1csc(-c2ccccc2)n1.Cl` (stereo not given), the “log2 ratio of Biotin-Ahx-Ub-VS probe labelling” value (“log2 ratio” for short) is -0.03 (inactive).

As to `CCN(C(=O)CCl)C1CCCCC1`, the “log2 ratio” value is 0.022 (inactive).

For the compound `CN(C)C(=O)c1ccc(NC(=O)CCl)cc1`, the “log2 ratio” value was 0.142 (inactive).

Regarding `NC(=O)C1CCCN(C(=O)CCl)C1` (stereo not given), the “log2 ratio” value is 0.225 (inactive).

Take `Cc1cccc(N(CCC#N)C(=O)CCl)c1C`: the “log2 ratio” value is 0.111 (inactive).

Regarding `CC(NC(=O)CCl)c1cc2n(n1)CCCC2.Cl` (stereo not given), the “log2 ratio” value was 0.193 (inactive).

`O=C(CCl)NCc1cccc(N2CCCC2=O)c1`: the “log2 ratio” value is 0.112 (inactive).

For the compound `N#Cc1ccccc1N1CCN(C(=O)CCl)CC1`, the “log2 ratio” value was -0.0881 (inactive).

For `Cl.Cn1nc2c(c1CNC(=O)CCl)CCCC2`, the “log2 ratio” value was -0.0155 (inactive).

For the compound `Cc1ccc(C(=O)NCCNC(=O)CCl)cc1`, the “log2 ratio” value was -0.101 (inactive).

Regarding `Cc1nc(-c2cccc(NC(=O)CCl)c2)cs1`, the “log2 ratio” value is 0.167 (inactive).

For the compound `Cl.O=C(CCl)N1CCc2ncncc2C1`, the “log2 ratio” value is -0.29 (inactive).

Regarding `CC(NC(=O)CCl)c1cccc2ccccc12` (stereo not given), the “log2 ratio” value was -0.0531 (inactive).

Consider `Cc1ccc(N(C(=O)CCl)C2C=CS(=O)(=O)C2)cc1` (stereo not given), for which the “log2 ratio” value is -0.276 (inactive).

As for `Cc1cccnc1NC(=O)C1CCN(C(=O)CCl)CC1.Cl`, the “log2 ratio” value is 0.146 (inactive).

Turning to `O=C(CCl)N(C1=CCCCC1)C1CC1`, the “log2 ratio” value was 0.314 (inactive).

As for `O=C(CCl)N1CCN(C(=O)Nc2ccccc2)CC1`, the “log2 ratio” value was 0.232 (inactive).

`CC(NC(=O)CCl)c1noc(Cc2ccccc2)n1` (stereo not given): the “log2 ratio” value is -0.398 (inactive).

Turning to `Cc1cccn2cc(CCNC(=O)CCl)nc12.Cl`, the “log2 ratio” value is 0.00132 (inactive).

Consider `Cl.O=C(CCl)NC1(c2ncccn2)CCC1`, for which the “log2 ratio” value was 0.137 (inactive).

With `O=C(CCl)N1CCCC2CCCCC21` (stereo not given), the “log2 ratio” value was 0.299 (inactive).

`O=C(CCl)N1CCC(OCc2ccccc2F)CC1`: the “log2 ratio” value is -0.284 (inactive).

As for `O=C(CCl)N(Cc1ccsc1)C1CC1`, the “log2 ratio” value is 0.0796 (inactive).

In the case of `O=C(CCl)N1CC2(CCOCC2)C1`, the “log2 ratio” value was 0.061 (inactive).

For `CN(C)C(=O)c1ccc(CNC(=O)CCl)cc1`, the “log2 ratio” value is 0.092 (inactive).

For the compound `CNC(=O)Cn1cc(NC(=O)CCl)cn1`, the “log2 ratio” value was 0.0304 (inactive).

Turning to `O=C(CCl)N1CCC[C@@H]1c1ccon1`, the “log2 ratio” value was 0.193 (inactive).

Take `CN1C(=O)c2ccc(NC(=O)CCl)cc2C1=O`: the “log2 ratio” value is 0.319 (inactive).

On to `Cl.Cn1nccc1C(NC(=O)CCl)c1ccccc1` (stereo not given), for which the “log2 ratio” value was 0.106 (inactive).

As to `O=C(CCl)NCC1(c2ccccc2)CC1`, the “log2 ratio” value was 0.176 (inactive).

In the case of `Cc1n[nH]c(=O)c2c(NC(=O)CCl)oc(C)c12`, the “log2 ratio” value is 0.156 (inactive).

`CC(NC(=O)CCl)c1ccc2[nH]ncc2c1` (stereo not given): the “log2 ratio” value was -0.275 (inactive).

On to `Cc1ccc2nnc(CNC(=O)CCl)n2c1`, for which the “log2 ratio” value is 0.00833 (inactive).

For `O=C(CCl)Nc1cc(Cl)ccc1C(=O)O`, the “log2 ratio” value is -0.119 (inactive).

With `O=C(CCl)Nc1ccc(Cl)c(F)c1`, the “log2 ratio” value is 0.246 (inactive).

A further experiment concerns the target T1, FAM105A (UniProt Q9NUU6).
T1 sequence (whole entry): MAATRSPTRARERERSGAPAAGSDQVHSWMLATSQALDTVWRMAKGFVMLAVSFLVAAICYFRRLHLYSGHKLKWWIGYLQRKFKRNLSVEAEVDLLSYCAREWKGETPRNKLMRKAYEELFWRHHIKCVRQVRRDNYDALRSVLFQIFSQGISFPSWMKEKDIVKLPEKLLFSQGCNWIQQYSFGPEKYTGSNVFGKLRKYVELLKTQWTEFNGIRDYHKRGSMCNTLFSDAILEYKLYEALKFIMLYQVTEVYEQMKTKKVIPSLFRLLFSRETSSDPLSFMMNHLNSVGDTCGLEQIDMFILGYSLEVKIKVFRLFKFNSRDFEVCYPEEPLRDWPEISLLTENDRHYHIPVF
The experiment is described as above. To be noted: compound concentration: 200 uM; treatment time: 3 h. The method, boiled down:
as §1
On to `CC(NC(=O)CCl)c1csc(-c2ccccc2)n1.Cl` (stereo not given), for which the “log2 ratio” value is 0.268 (inactive).

For `CCN(C(=O)CCl)C1CCCCC1`, the “log2 ratio” value is -0.207 (inactive).

For the compound `CN(C)C(=O)c1ccc(NC(=O)CCl)cc1`, the “log2 ratio” value was 0.105 (inactive).

On to `NC(=O)C1CCCN(C(=O)CCl)C1` (stereo not given), for which the “log2 ratio” value was 0.217 (inactive).

On to `Cc1cccc(N(CCC#N)C(=O)CCl)c1C`, for which the “log2 ratio” value is -0.0506 (inactive).

As for `CC(NC(=O)CCl)c1cc2n(n1)CCCC2.Cl` (stereo not given), the “log2 ratio” value is -0.0943 (inactive).

As for `O=C(CCl)NCc1cccc(N2CCCC2=O)c1`, the “log2 ratio” value is -0.0389 (inactive).

Take `N#Cc1ccccc1N1CCN(C(=O)CCl)CC1`: the “log2 ratio” value is 0.162 (inactive).

`Cl.Cn1nc2c(c1CNC(=O)CCl)CCCC2`: the “log2 ratio” value is -0.099 (inactive).

Take `Cc1ccc(C(=O)NCCNC(=O)CCl)cc1`: the “log2 ratio” value is -0.349 (inactive).

For `Cc1nc(-c2cccc(NC(=O)CCl)c2)cs1`, the “log2 ratio” value is 0.000667 (inactive).

With `Cl.O=C(CCl)N1CCc2ncncc2C1`, the “log2 ratio” value was 0.0971 (inactive).

With `CC(NC(=O)CCl)c1cccc2ccccc12` (stereo not given), the “log2 ratio” value was -0.022 (inactive).

As for `Cc1ccc(N(C(=O)CCl)C2C=CS(=O)(=O)C2)cc1` (stereo not given), the “log2 ratio” value was 0.167 (inactive).

As for `Cc1cccnc1NC(=O)C1CCN(C(=O)CCl)CC1.Cl`, the “log2 ratio” value was -0.0889 (inactive).

With `O=C(CCl)N(C1=CCCCC1)C1CC1`, the “log2 ratio” value was 0.173 (inactive).

Take `O=C(CCl)N1CCN(C(=O)Nc2ccccc2)CC1`: the “log2 ratio” value was 0.233 (inactive).

`CC(NC(=O)CCl)c1noc(Cc2ccccc2)n1` (stereo not given): the “log2 ratio” value is -0.027 (inactive).

As to `Cc1cccn2cc(CCNC(=O)CCl)nc12.Cl`, the “log2 ratio” value is 0.112 (inactive).

`Cl.O=C(CCl)NC1(c2ncccn2)CCC1`: the “log2 ratio” value was -0.242 (inactive).

Take `O=C(CCl)N1CCCC2CCCCC21` (stereo not given): the “log2 ratio” value was 0.212 (inactive).

Turning to `O=C(CCl)N1CCC(OCc2ccccc2F)CC1`, the “log2 ratio” value is -0.178 (inactive).

`O=C(CCl)N(Cc1ccsc1)C1CC1`: the “log2 ratio” value was -0.378 (inactive).

Regarding `O=C(CCl)N1CC2(CCOCC2)C1`, the “log2 ratio” value was -0.00776 (inactive).

With `CN(C)C(=O)c1ccc(CNC(=O)CCl)cc1`, the “log2 ratio” value is 0.248 (inactive).

With `CNC(=O)Cn1cc(NC(=O)CCl)cn1`, the “log2 ratio” value is -0.125 (inactive).

Regarding `O=C(CCl)N1CCC[C@@H]1c1ccon1`, the “log2 ratio” value was 0.198 (inactive).

For the compound `CN1C(=O)c2ccc(NC(=O)CCl)cc2C1=O`, the “log2 ratio” value was -0.33 (inactive).

Turning to `Cl.Cn1nccc1C(NC(=O)CCl)c1ccccc1` (stereo not given), the “log2 ratio” value was 0.0639 (inactive).

As to `O=C(CCl)NCC1(c2ccccc2)CC1`, the “log2 ratio” value is -0.0439 (inactive).

`Cc1n[nH]c(=O)c2c(NC(=O)CCl)oc(C)c12`: the “log2 ratio” value is -0.0353 (inactive).

In the case of `CC(NC(=O)CCl)c1ccc2[nH]ncc2c1` (stereo not given), the “log2 ratio” value is -0.234 (inactive).

Regarding `Cc1ccc2nnc(CNC(=O)CCl)n2c1`, the “log2 ratio” value was 0.283 (inactive).

`O=C(CCl)Nc1cc(Cl)ccc1C(=O)O`: the “log2 ratio” value is -0.0511 (inactive).

As to `O=C(CCl)Nc1ccc(Cl)c(F)c1`, the “log2 ratio” value was -0.175 (inactive).
